Assay outcomes (PubChem)
HepG2 tox = HepG2 cytotoxicity, counter-screen for TGF-b inhibitors; 410,000 tested, 0.76% active; HepG2 CAGA-GFP viability, ATP luminescence, 18 h; Potency, µM (doses to about 46.1 µM), inactives show at the highest dose activity change, negative = cytotoxicity, actives largely listed as cytotoxic; AID 588856
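CellTiter-Glo luminescence gave cytotoxicity after 18 hours at 37 degrees C. The cells were HepG2 CAGA-GFP in 1% FBS DMEM, stimulated with 500 pg/mL TGF-beta after compound addition. %Activity was normalised to no-cell wells (complete cell-killing) and DMSO (no toxicity), and curves were fitted and classified.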
ATXN viability = cell viability loss in ATXN counter-screen. S2 cells (HEK-293 line with an ATXN2-luciferase reporter) viability, CellTiter-Fluor protease fluorescence, 24 h. Potency, µM (highest dose often 56.7 µM), most hits filed as cytotoxic. 400,000 tested, 0.49% active; further: nearly all actives have a fitted effect of over 40% in size
TGFb SMAD3 inh = blocks TGF-b signaling; HepG2 CAGA-GFP TGF-b/SMAD3 reporter, GFP fluorescence, 18 h; TGF-beta stimulated, 500 pg/mL final; Potency, µM (doses to about 46.1 µM), without a hit: at the top dose activity, negative = inhibition, hits mostly inhibitors; 410,000 tested, 1.2% active; AID 588855; further: on the % scale 0 is the no-effect control and ±100 the full control effect; nearly all actives have a fitted effect of over 65% in size
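GFP signal (ex488/em500-530) from TGF-beta-stimulated HEPG2 CAGA-GFP cells, 500 pg/mL final, 18 h at 37 degrees C in DMEM plus 1% FBS, normalized to unstimulated and DMSO-stimulated controls.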
ATXN2 expr inh = ATXN2 expression inhibition; HEK-293 ATXN2-luciferase reporter, luminescence, 24 h; Potency, µM (series often up to 57 µM), for inactives: top-dose activity change, negative = inhibition, actives largely listed as inhibitors; 360,000 tested, 0.72% active; AID 1745845; further: on the % scale 0 is the no-effect control and ±100 the full control effect; nearly all actives have a fitted effect of over 55% in size
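ATXN2-luciferase reporter cells (luciferase flanked by upstream and downstream ATXN2 gene portions) were treated 24 h at 37 °C with compounds at up to 57 uM. SteadyGlo luminescence gave expression; GF-AFC fluorescence gave viability.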
GLP1R ag = GLP-1 receptor (human) agonism | HEK293 GLP-1R CRE-luciferase, luminescence, 4-6 h; cells express a hypersensitive GLP-1R form | Potency, µM (series often up to 45.6 µM), for the others: at the top dose activation, usual class: activators | 380,000 tested, 0.007% active | AID 624172; further: % of control where 0% means no effect
Target sequence (P43220 whole entry, looked up): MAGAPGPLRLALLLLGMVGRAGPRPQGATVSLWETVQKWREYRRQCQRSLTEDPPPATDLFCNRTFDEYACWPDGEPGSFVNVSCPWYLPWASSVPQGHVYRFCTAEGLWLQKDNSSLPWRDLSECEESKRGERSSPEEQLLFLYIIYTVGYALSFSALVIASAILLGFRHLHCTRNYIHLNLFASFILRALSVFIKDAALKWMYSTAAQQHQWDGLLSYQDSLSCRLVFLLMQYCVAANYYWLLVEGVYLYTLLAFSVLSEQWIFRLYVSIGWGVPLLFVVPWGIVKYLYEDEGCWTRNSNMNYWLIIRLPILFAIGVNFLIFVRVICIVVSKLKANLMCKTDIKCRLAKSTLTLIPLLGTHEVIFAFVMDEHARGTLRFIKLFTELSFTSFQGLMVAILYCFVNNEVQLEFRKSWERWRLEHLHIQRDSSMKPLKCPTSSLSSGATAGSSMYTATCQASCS
GLP-1R inv ag = GLP-1 receptor (human) inverse agonism; P43220; HEK293 GLP-1R CRE-luciferase, luminescence, 24 h; GLP-1R form is constitutively active; Potency, µM (top dose mostly 38.3 µM), for the others: top-dose activity change, negative = inhibition, most hits filed as inhibitors; 410,000 tested, 1.6% active; AID 624417; further: on the % scale 0 is the no-effect control and ±100 the full control effect; nearly all actives have a fitted effect of over 55% in size
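Inverse agonism was detected as reduced cAMP-driven luciferase luminescence after 24 h compound treatment. The cells were HEK293 clones expressing constitutively active human GLP-1R with the reporter. Reporter-only and GPR119 cell lines served as counterscreen controls.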
Active calls of the source: *; ! = a repeat was not active. Rows were chosen to be rich in hits. Some 3.7% of all compounds tested hit in one or more screens of this group. The call rests on the fitted dose curve; in most records, active means well fitted curve in the direction sought with a large enough effect; inconclusive means small, poorly fitted or top-dose-only effect, or another doubt; inactive means no such curve, though single readings can be large; an effect the other way counts as inactive or inconclusive. Potency means the concentration at half of the fitted maximal effect.

How did CCOc1ccc(C2NC(=O)c3n[nH]c(C)c32)cc1 (stereo not drawn) do in these assays?
HepG2 tox: -1%; ATXN viability: inactive; TGFb SMAD3 inh: 1%; ATXN2 expr inh: 0%; GLP1R ag: -2%; GLP-1R inv ag: 3%

How did CC(C)(C)OC(=O)NCCCCCc1cn([C@@H](CO)C(=O)NCCCCCCCCCCC(=O)N2CCN(C(=O)OC(C)(C)C)CC2)nn1 do in these assays?
HepG2 tox: -46%; ATXN viability: 11µM*; TGFb SMAD3 inh: inconclusive; ATXN2 expr inh: 16µM*; GLP1R ag: -9%; GLP-1R inv ag: inconclusive

What do the screens show for `C(C#CCCCCCCCCC[n+]1ccccc1)#CCCCCCCCCC[n+]1ccccc1`?
HepG2 tox: -163%; ATXN viability: 13µM*; TGFb SMAD3 inh: 11µM*; ATXN2 expr inh: 7.1µM*!; GLP1R ag: -2%; GLP-1R inv ag: inconclusive

What do the screens show for `CCC(=O)N1CCN(c2ccc(NC(=O)c3cc4ccccc4o3)cc2Cl)CC1`?
HepG2 tox: -34%; ATXN viability: inconclusive; TGFb SMAD3 inh: inconclusive; ATXN2 expr inh: inconclusive; GLP1R ag: -38%; GLP-1R inv ag: 11µM*

How did CC1=C(C(=O)Nc2cc(C)cc(C)c2)C2(CCCCC2)OC1=O do in these assays?
HepG2 tox: -3%; GLP-1R inv ag: -6%

How did Cc1ccc(C(=O)N2CCC(C(=O)c3ccc(F)cc3)CC2)cc1 do in these assays?
HepG2 tox: 0%; ATXN viability: inactive; TGFb SMAD3 inh: -27%; GLP1R ag: -1%; GLP-1R inv ag: inconclusive

What do the screens show for `CCCCCCN1C[C@@H](n2cc(-c3ccc(F)cc3)nn2)[C@H](O)C[C@@H]1c1ccc(Cl)cc1`?
HepG2 tox: -112%; ATXN viability: 18µM*; TGFb SMAD3 inh: inconclusive; ATXN2 expr inh: inconclusive; GLP1R ag: -2%; GLP-1R inv ag: inconclusive

How did Cc1c(C(=O)NCCCc2ccncc2)cnn1-c1ncc2c(n1)-c1ccccc1CC2 do in these assays?
ATXN viability: inactive

What do the screens show for `COc1ccccc1-c1cnc(C(O)c2cc(Cl)cc(Cl)c2)[nH]1` (stereo not drawn)?
HepG2 tox: -21%; ATXN viability: inactive; TGFb SMAD3 inh: 11µM*; ATXN2 expr inh: -7%; GLP1R ag: 6%; GLP-1R inv ag: inconclusive

Results for O=C(NNc1ccccc1Br)C(O)(c1cccc(C(F)(F)F)c1)c1cccc(C(F)(F)F)c1 ?
HepG2 tox: -103%; TGFb SMAD3 inh: 7.9µM*; ATXN2 expr inh: inconclusive; GLP1R ag: -32%; GLP-1R inv ag: 3.2µM*

How did COc1ccccc1C1CC(c2ccco2)=NN1c1ccccc1 (stereo not drawn) do in these assays?
HepG2 tox: -17%; ATXN viability: inactive; TGFb SMAD3 inh: -28%; ATXN2 expr inh: -10%; GLP1R ag: -2%; GLP-1R inv ag: 10µM*

How did COc1ccc(OC)c(CN2CCCC(n3cc(C(=O)N4CCCCC4)nn3)C2)c1 (stereo not drawn) do in these assays?
ATXN viability: inactive

What do the screens show for `COc1cccc(-c2csc(N3CCN(C(=O)Nc4ccccc4Cl)CC3)n2)c1`?
HepG2 tox: 0%; ATXN viability: inactive; TGFb SMAD3 inh: -17%; GLP1R ag: -2%; GLP-1R inv ag: inconclusive

What do the screens show for `COc1ccc2oc(=O)c(C(=O)Nc3cccc(C(=O)O)c3)cc2c1`?
HepG2 tox: -1%; ATXN viability: inactive; TGFb SMAD3 inh: 36%; ATXN2 expr inh: 0.89µM*; GLP-1R inv ag: inconclusive

Results for CCOc1ncccc1C(=O)N1CCN(c2cc(Cl)ccc2C)CC1 ?
HepG2 tox: 1%; ATXN viability: inconclusive; TGFb SMAD3 inh: inconclusive; ATXN2 expr inh: inconclusive; GLP1R ag: inconclusive; GLP-1R inv ag: 1µM*

How did COc1cc(/C=C/C(=O)O[C@H]2CC[C@]34C[C@]35CC[C@]3(C)[C@@H]([C@H](C)CCC=C(C)C)CC[C@@]3(C)[C@@H]5CC[C@H]4C2(C)C)ccc1O do in these assays?
ATXN viability: inactive; ATXN2 expr inh: 7%

Results for Cc1ccc(S(=O)(=O)c2nnn3c2nc(N2CCCC(C)C2)c2cc(Cl)ccc23)cc1C (stereo not drawn) ?
HepG2 tox: -1%; ATXN viability: inactive; TGFb SMAD3 inh: 2%; ATXN2 expr inh: 4%; GLP-1R inv ag: 4%

Results for Cc1ccc(C2=Nc3ccc(Cl)cc3OC2)cc1 ?
ATXN2 expr inh: 38%

What do the screens show for `CC(C)(C)C1CCC(OCC(O)CN2CCN(Cc3ccccc3)CC2)CC1` (stereo not drawn)?
HepG2 tox: 11µM*; ATXN viability: inconclusive; TGFb SMAD3 inh: inconclusive; ATXN2 expr inh: 0%; GLP1R ag: 17%; GLP-1R inv ag: -49%

How did Clc1cccc(-c2nc(-c3ccccn3)no2)c1 do in these assays?
HepG2 tox: -36%; ATXN viability: inactive; TGFb SMAD3 inh: inconclusive; ATXN2 expr inh: 13µM*; GLP1R ag: -17%; GLP-1R inv ag: -76%

Results for COc1cccc(Cc2nc3cccnc3n2C2CCN(C(=O)c3n[nH]c4c3CCCC4)CC2)c1 ?
ATXN viability: inactive

What do the screens show for `CC(C)C1C(=O)N(Cc2cn(CCC3OCCCO3)nn2)CCS(=O)(=O)N1Cc1ccc(-c2ccc(Cl)cc2)cc1` (stereo not drawn)?
HepG2 tox: -22%; ATXN viability: inconclusive; TGFb SMAD3 inh: -4%; ATXN2 expr inh: 1%; GLP1R ag: -5%; GLP-1R inv ag: -22%

How did OCCCNCc1cc2cc3c(cc2nc1N1CCN(c2cccc(Cl)c2)CC1)OCO3 do in these assays?
ATXN viability: inactive

Results for CCCn1c(=O)c2c(nc3n2CCCN3CCc2ccccc2)n(C)c1=O ?
HepG2 tox: -22%; ATXN viability: inactive; TGFb SMAD3 inh: 6%; ATXN2 expr inh: -23%; GLP1R ag: 16%; GLP-1R inv ag: inconclusive

How did O=C(CCCN1C(=O)/C(=C/c2ccccc2Cl)SC1=S)NNC(=O)c1ccccc1 do in these assays?
HepG2 tox: 5%; ATXN viability: inconclusive; TGFb SMAD3 inh: inconclusive; ATXN2 expr inh: inconclusive; GLP1R ag: -14%; GLP-1R inv ag: inconclusive

What do the screens show for `CC(=O)O[C@H]1C[C@@H]2CC[C@@H]3[C@H](CC[C@@]4(C)[C@H]3C[C@H](N3CC[N+](C)(C)CC3)[C@@H]4OC(C)=O)[C@@]2(C)C[C@@H]1N1CC[N+](C)(C)CC1`?
ATXN viability: inactive
